From the supplement of paper PMC11417369
Whole data set: some 25,000 sequences, median “ln(normalized median fluorescence intensity)” near 9.3, cut for the highest 2% near 10. For the sample, the highest values were picked, then their nearest neighbours and some sequences at random.

These sequences were tested on PF3D7_0420300 AP2 domain 1 (GST-tagged) (assay: gcPBM binding intensity (ln(normalized median fluorescence intensity)); higher = stronger DNA binding).
How it was run: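 In this array assay, P. falciparum DNA-binding domains with a GST tag, expressed in E. coli, were applied for 1 h to primer-extended double-stranded 36-bp intergenic genomic probes and negative controls on an Agilent 4 × 180k array. Bound protein was visualised with Alexa488 anti-GST antibody at 488 nm. Binding intensity is the highest Masliner-normalised natural-log median intensity across replicate spots of either probe orientation.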

| Sequence | gcPBM binding intensity (ln) |
| --- | --- |
| AAAAAGAAAAAAAACACACACAAATATAAATAAATA [CACACA_site1183] | 9.98 |
| AAAAAAAAAAAAAGTACACACATACATATAAATATA [CACACA_site8533] | 9.72 |
| CTTATTATTATATGGGTGCTCATATTTTTCTTTTTT [GTGCAC_site9723] | 9.4 |
| TTAAACCGTGGGAGCACACACACACCCCCACCCATA [CACACA_site331] | 10.2 |
| TATATATATATATATACACACATATATATAAATATA [CACACA_site2035] | 9.2 |
| AAAAAACACGGACACACACACATATACATACATACA [CACACA_site5470] | 10.1 |
| CACAGACACGGACACACACACACACCCACATATATA [CACACA_site4355] | 10.3 |
| TAATTAACAAACTATAGTACACAAAATACTTCATAT [XGTACX_site6375] | 9.44 |
| CAAACATTTTAATGTACACACACCCACAGACAAACA [CACACA_site5522] | 9.78 |
| TATATATACAGACACATACACACAAATAAAAAAACA [CACACA_site3413] | 10.1 |
| AAAAAAAAAAAAAATACACACACACCGATATATATA [CACACA_site8142] | 10.1 |
| AACAAAAAAACAAACACACACACACCCATATATATA [CACACA_site3652] | 9.98 |
| AATAAACATATATACACACACAAAAAAAAAAACATA [CACACA_site424] | 10.2 |
| AATTCTTTCATATATTGTACGTATTCCCATAAAATA [XGTACX_site5923] | 9.36 |
| ATAATATAGAAACACACACACATATATATATACATT [CACACA_site555] | 10.2 |
| CAAAAATAAATATAAACACACAATAAATAAATAAAT [CACACA_site891] | 9.91 |
| TAAGAAATAAATAGTACACACATAGACACACGCACA [CACACA_site6821] | 9.92 |
| TTTTTATTTATTAATACACACACACCCACCCACAAA [CACACA_site7965] | 10.1 |
| TATAAAAATAAGCACACACACAAATATATATTTATT [CACACA_site922] | 10.1 |
| GTTCATAAATTAAACACACACACACCCCTGGATACC [CACACA_site3331] | 10.2 |
| AAAAAAAAAAAAAACACACACACACGCATAAATATA [CACACA_site6217] | 10.1 |
| TATAAATAAATAAACACACACAAATAAAATAAAAAA [CACACA_site7623] | 10.1 |
| TATAATAAAATTTTTACACACTTTAAAAAAAAAAAA [CACACA_site524] | 9.06 |

| Sequence | gcPBM binding intensity (ln) |
| --- | --- |
| AGTATAAATATATTATGTACATATATATTATACTTA [XGTACX_site2623] | 9.09 |
| AAAAAATTCATATATACACACACGCACATATATATA [CACACA_site4226] | 9.84 |
| TATAACATAGGACACACACACATACATACACAAAAA [CACACA_site5062] | 10.2 |
| TATATATATATATATACATGCATTTCTCATGTACAT [TGCATGCA_site621] | 9.14 |
| AAATTAATTAAATATACACACATATATAAATATATA [CACACA_site391] | 9.38 |
| AGGATAAAAGTTATGGTGCATTAACCTATTTAAATA | 9.14 |
| TATAGAAGCGTTCACACACACACATACATACCCATA [CACACA_site4915] | 10.3 |
| AAAAAAAAAAAAAATACACACATATATATATATATA [CACACA_site85] | 9.45 |
| ATATATATTTTTATTTGTACATAATTTTTTTTGTGA [XGTACX_site6378] | 9.21 |
| AATACCCAAGGACACACACACACATATATATATATA [CACACA_site8345] | 10.2 |
| AAATAACACTAATGATGTACTCAACTATTTATAATT [XGTACX_site8183] | 9.47 |
| TTGATTTATATTTAATGTACATTTTTACAGAAAATT [XGTACX_site2747] | 8.93 |
| AAAAAAATAACAAAAGTGCATTTTTATGAGTTATCT | 9.2 |
| ATTATGAAATATCGTGCACACACGAATAATATAAGA [CACACA_site1294] | 9.42 |
| GTATCAAAAGAATACACACACACATACAGATATATA [CACACA_site5975] | 10.1 |
| TTGGCATACAGACACACACACACACGCCCACATATA [CACACA_site6425] | 10.2 |
| GCTTAATACAGAATAACACACAAAATAAATAAATAA [CACACA_site4041] | 9.56 |
| TAGTTATCACATTGCACACACATTTCCTTTTACATT [CACACA_site7589] | 10 |
| CATACATACAAACACACACACATATATATACATACA [CACACA_site852] | 10.2 |
| TAGATACAGAAACACACACACACATACATATATACA [CACACA_site3437] | 10.2 |
| ACATTTATATATAATTGTACCCTACATTCTCTTTTT [XGTACX_site189] | 9.5 |
| CAACAAAAGAAACACACACACACAAACACAAAAAAA [CACACA_site3389] | 10 |
| TACACGCAGAAACACACACACACACCCATATATATA [CACACA_site637] | 10.3 |

| Sequence | gcPBM binding intensity (ln) |
| --- | --- |
| AAAAAAAATACATACACACACACACCCACATATATA [CACACA_site3561] | 10.1 |
| TATATTAACAAAATGGTGCAATAATTTCTATATTGT [GTGCAC_site9430] | 9.21 |
| TGAACACAGACAAATACACACAAAAAAAATAAATAA [CACACA_site4298] | 9.79 |
| AATAGTAAAAGATATACACACACCAAAAAATAGAAT [CACACA_site2289] | 10.3 |
| TCTTAAAAAATAGGGACACGTAAATATAATATATAA [CACACA_negctrl_site554] | 9.4 |
| TATGCAAGGAACCACACACACACACCGAAATGTATA [CACACA_site4573] | 10.1 |
| AGATAAAAAAAGTACACACACACATATATATATATA [CACACA_site3072] | 9.82 |
| TATATAAATAGACACACACACATATAAATATAAATA [CACACA_site6503] | 10.1 |
| TATATATACATATACACACACACACCCATATATATA [CACACA_site2246] | 10.2 |
| AATGGCAAAATAGGCACACACACATATACATATATA [CACACA_site1058] | 10.1 |
| AATTAACAAAAACACACACACACACCCACAAAAAAA [CACACA_site517] | 10.1 |
| TATATATTATAAAAGAGTACAGAAAGAAAAAAAAAT [XGTACX_site8305] | 9.54 |
| ATTACATTAATAAGAGTGCATTATATAAGTTTTATG | 9.2 |
| AAAAAAAAAAGACACACACACACACTAATACATACA [CACACA_site6473] | 10.2 |
| AAAAAAAACGGACACACACACATACAAAATATATAT [CACACA_site4910] | 10.2 |
| TATGATTTTTATATATGTACGTATGGTGTTTTACAA [XGTACX_site6100] | 9.21 |
| TCTCATAGGAAACACACACACACACCCACATATATA [CACACA_site1738] | 10.2 |
| CTAAAAATTTTAATTGCACACCACGTTGGACTATTT [CACACA_site1489] | 9.24 |
| TCTTCTTAACCAACTATGAAAAGGAAAAATATAACA [GTGCAC_negctrl_site565] | 9.06 |
| GCATATTTTATAATTTTACACACCATATAAAATAAT [CACACA_site8904] | 9.51 |
| GACCCCATATACATATGTACATACATAATATATATA [XGTACX_site1817] | 9.57 |
| ATAATCCTGAAACACACACACACACCCATAAATAAA [CACACA_site481] | 10.1 |
| TATAAGAAAAATAACACACACATAAACATATATACA [CACACA_site2785] | 10.2 |

| Sequence | gcPBM binding intensity (ln) |
| --- | --- |
| GAATAAAAAATTGGCACACATAAATATATGGATATA [CACACA_site3047] | 9.46 |
| AATACACGCAGACACACACACACACGCACATATATA [CACACA_site6447] | 10.3 |
| AATAAGAAAACAAATGCACACCATTTATATAGATTA [CACACA_site8261] | 9.56 |
| TTTACATATTTATATACACACTTTTGCGTGCGTGGT [CACACA_site6647] | 9.21 |
| AAAAAAAAAAGACACACACACACACGGAGATATATA [CACACA_site6216] | 10.3 |
| CAAAAAATTCAACACACACACACACCGATAAATAAA [CACACA_site8330] | 10.2 |
| ATTAATATTTAGACTTGTACATATATAATATATGTC [XGTACX_site3766] | 9.2 |
| ATTTGGCATAGACACACACACACACGCACGCACATA [CACACA_site6424] | 10.4 |
| TAAAGTATTACAACCACACACACACCGATATATTAT [CACACA_site9382] | 9.99 |
| TGAAAAGATAAAAAAAGTACACACACACATATATAT [XGTACX_site6504] | 10.2 |
| TATAAATATATATACACACACACATTAATACATATA [CACACA_site3488] | 10.2 |
| ATATCATTTTCCTGCACACATAAATTTATATAATAT [CACACA_site1048] | 9.76 |
| TAAAAAATATAAACTGCACACACAAAAAAAAAAGAG [CACACA_site8379] | 10.2 |
| CATATACATCCACATACACACATACACCCATACACA [CACACA_site5038] | 9.74 |
| ATATTATAATTAAAACGTACGTATTTATGAATTCAT [XGTACX_site1047] | 9.16 |
| TATTTTATTATACCAAGTACAAAATTTAAATATGAA [XGTACX_site5478] | 8.99 |
| TATTTATATTTATATACACACATATATACCTATATA [CACACA_site7820] | 9.48 |
| AAATAATTTGTTGACACACACACACCCATACATATA [CACACA_site2285] | 10.2 |
| ATTCTAATTAGTAAAGTGCAGATAAAATGATGCCCT [GTGCAC_site9578] | 9.08 |
| CAAAAATAAAAGAAATGTACAAAAAATAATAAAAAA [XGTACX_site6597] | 9.43 |
